# gsp ag: agonists of gsp mutant (McCune-Albright syndrome); gsp mutant cells, cAMP HTRF, 30 min; Potency, µM (highest dose often 76.9 µM), for the others: at the highest dose activation (cAMP increase), usual class: activators; 340,000 tested, 0.13% active; AID 624287; active = well fitted activation curve with a large enough effect; inconclusive = small, poorly fitted or top-dose-only effect, or another doubt; inactive = no such curve, though single readings can be large or run the other way; cell line not stated here;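 also: phosphodiesterase inhibitor Ro 20-1724 added with compounds to block cAMP breakdown; nearly all actives have a fitted effect of over 60% in size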
#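 Cells stably selected in G418 were plated at 2000/well, grown 16-24 hr, then given compounds in DMSO with the PDE inhibitor […] (300 uM solution added) for 30 min at 37C; cAMP was read by HTRF.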
# gsp antagonist: antagonizes gsp, the McCune-Albright syndrome mutation; AID 624288; gsp-mutant cells, cAMP HTRF, 30 min; Potency, µM (highest dose often 76.9 µM), without a hit: at the highest dose activity change, negative = inhibition, hits mostly inhibitors; 340,000 tested, 0.4% active; calls by dose curve; cell line not stated here;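 also: intracellular cAMP measured with PDE inhibitor Ro 20-1724 present during compound exposure; % is scaled to controls: 0 for no effect and ±100 for the full control effect; nearly all actives have a fitted effect of over 65% in size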
#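 Cells, 2000/well, grown 16–24 h in DMEM 10% FBS with 0.5 mg/ml G418, then compounds plus […] (300 uM addition stock), 30 min at 37C. cAMP read by HTRF (cAMP-d2 and anti-cAMP antibody-K in lysis buffer) after 30 min RT.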
# Mito fusion yeast: inhibitors of mitochondrial division or activators of mitochondrial fusion. 320,000 tested, 0.23% active. Potency, µM (highest dose often 46.1 µM), inactives show at the highest dose growth rescue (activation), usual class: activators. S. cerevisiae fusion-defective mutant growth rescue, CellTiterGlo 48 h; also: % of control where 0% means no effect; nearly all actives have a fitted effect of over 45% in size
#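 S. cerevisiae fusion-defective temperature-sensitive mutants (e.g. fzo1-1, mgm1-5) grown 48 h at 37C in YPEG (ethanol/glycerol non-fermentable) medium with 23 nl compound per well; growth rescue read as CellTiterGlo luminescence.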
# 12-LOX inh: ALOX12 (human) lipoxygenase inhibition; 580,000 tested, 1.1% active; AID 1671190; purified 12hLO, xylenol orange hydroperoxide absorbance; Potency, µM (titrated, usually from 108 µM), for the others: at the top dose activity change, negative = inhibition, usual class: inhibitors; also: % is scaled to controls: 0 for no effect and ±100 for the full control effect
# Target sequence (P18054 whole entry, looked up): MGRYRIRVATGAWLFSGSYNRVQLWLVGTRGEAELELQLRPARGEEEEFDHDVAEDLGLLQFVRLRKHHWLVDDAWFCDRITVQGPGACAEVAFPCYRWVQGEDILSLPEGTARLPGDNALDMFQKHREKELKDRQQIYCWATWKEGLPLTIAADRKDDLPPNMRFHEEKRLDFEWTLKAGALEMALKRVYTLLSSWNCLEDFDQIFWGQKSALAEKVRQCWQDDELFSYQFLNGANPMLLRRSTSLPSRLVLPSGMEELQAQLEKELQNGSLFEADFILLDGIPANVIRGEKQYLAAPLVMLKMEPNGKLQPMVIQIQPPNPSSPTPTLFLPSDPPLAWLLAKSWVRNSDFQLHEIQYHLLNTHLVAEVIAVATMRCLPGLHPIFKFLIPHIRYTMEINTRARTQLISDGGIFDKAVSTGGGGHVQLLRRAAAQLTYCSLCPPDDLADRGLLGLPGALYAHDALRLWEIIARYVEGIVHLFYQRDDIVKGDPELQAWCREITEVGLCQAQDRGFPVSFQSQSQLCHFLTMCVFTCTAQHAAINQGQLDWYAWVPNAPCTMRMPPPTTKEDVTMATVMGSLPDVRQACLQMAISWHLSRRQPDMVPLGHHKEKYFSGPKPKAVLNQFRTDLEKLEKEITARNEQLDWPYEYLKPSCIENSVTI
#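 Purified human 12hLO at 150 nM in 25 mM Hepes, 0.01% Triton X-100, pH 7.0, preincubated 15 min at room temperature with compound. Reaction started with 40 uM arachidonic acid, 30 min at room temperature. Hydroperoxide measured by Fe-xylenol orange, 573/405 nm absorbance ratio.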
# FUS yeast rescue: FUS proteinopathy suppression in yeast; AID 1347120; 390,000 tested, 0.24% active; S. cerevisiae FUS-expressing, growth rescue, OD600, 24 h; Potency, µM (highest dose often 76.6 µM), most hits filed as activators;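 also: plate controls were DMSO vehicle for no effect and reference control for full effect; nearly all actives have a fitted effect of over 55% in size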
#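 Steps: raffinose overnight preculture; dilution to OD 0.005 in 2% galactose minimal medium; compound addition (concentration series); 24hr at 30C, 99% humidity; absorbance read at 600 nm.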
# An asterisk follows results filed as active; i = inactive; ? = inconclusive; . = no result given; [ ] = another dose, or the depositor's remark. Sampled rows, rich in hits. Any-hit rate of the full collection: about 1.6%. Unless noted, calls follow the shape of the dose curve; as a rule, active = well fitted curve in the direction sought with a large enough effect; inconclusive = small, poorly fitted or top-dose-only effect, or another doubt; inactive = no such curve, though single readings can be large; an effect the other way counts as inactive or inconclusive. Potency is read from the fitted curve at half-maximal effect.
SMILES,gsp ag,gsp antagonist,Mito fusion yeast,12-LOX inh,FUS yeast rescue
CC(/C=C1\SC(=S)N(NS(=O)(=O)c2ccccc2)C1=O)=C\c1ccccc1,-10%[15.4 µM],-17%,11%,?,i
Cc1ccc(C)c(C(=O)N2CCC3(CC2)N(C)C(=O)CS3(=O)=O)c1,.,.,.,33%,.
CCCc1nnc(NC(=O)c2cc(-c3ccccc3)on2)s1,.,.,.,30%,.
Cc1cc(C)cc(NC(=O)CN(C)S(=O)(=O)c2ccc3[nH]c4c(c3c2)CCCC4)c1,.,.,.,-7%,i
CCOC(=O)c1ccc(NC(=O)CN(c2ccccc2Cl)S(C)(=O)=O)cc1,.,.,.,1%,.
S=C(NCc1ccc2[nH]c3c(c2c1)CCCC3)Nc1ccccc1,-1%,-6%,?,40µM*,i
CNC(=S)N/N=C/c1ccc(C(C)C)cc1,-34%,-9%,.,-21%,i
Cc1cc2c(cc1C)C(c1cccc(F)c1)CC(=O)N2 (stereo not given),-16%,-13%,2%,0%,i
COC(=O)c1cc(-c2ccco2)nc2c(Cl)cccc12,.,.,.,22µM*,.
COc1ccc(NS(=O)(=O)c2ccc(NC(=S)NC(=O)c3ccc(Br)cc3)cc2)nn1,1%,-28%,22%,25µM*,.
Cc1cc(OC(=O)c2ccccc2Cl)c([N+](=O)[O-])c(=O)[nH]1,-8%,9%,-1%,40µM*,i
O=C(N/N=C/c1sc(N2CCOCC2)nc1-c1ccccc1)c1ccccc1Cl,-16%[15.4 µM],-8%,-5%,0%,i
Cc1ccc(NC(=O)CSc2nc3cc([N+](=O)[O-])ccc3o2)cc1C,.,.,.,40µM*,.
COC(=O)CO[C@@H]1CO[C@H]2[C@@H]1OC[C@@H]2NC(=S)Nc1cc(C)cc(C)c1,.,.,.,71µM*,.
C/C(=N\NC(=S)NCc1ccccc1)c1ccc(Br)cc1,-5%[15.4 µM],-11%,?,?,i
COc1ccccc1-c1cc(-n2ccnc2)ncn1,.,.,.,-27%,.
O=C(CSc1nc2cc(Cl)ccc2s1)NCCCc1ccccc1,.,.,.,-27%,.
CCC1(N2CCN(S(=O)(=O)c3ccc4c(c3)CCCC4)CC2)CCN(C(=O)C(C)C)C1 (stereo not given),.,.,.,22µM*,.
Cc1ccc(/C=C2\SC(=S)N(Cc3ccccc3)C2=O)o1,-17%,6%,-1%,45µM*,i
Cc1ccc(S(=O)(=O)N(Cc2ccco2)Cc2ccco2)cc1,.,.,.,-27%,.
Cc1[nH]n(-c2ccccc2)c(=O)c1Sc1ccc(Cl)cc1,-13%,-5%,25%,?,i
O=C(CNS(=O)(=O)c1ccccc1)NCC(=O)OCc1ccc(Cl)cc1,7.9µM*,0%,0%,18%,i
COc1ccc(-c2cc(=O)oc3c(O)c(O)ccc23)cc1,-2%[15.4 µM],-25%,2%,1.1µM*,i
CCc1cc(=O)oc2cc3occ(-c4ccc(OC)c(F)c4)c3cc12,-6%,24%,16µM*,-22%,i
O=C(c1ccsc1)N(Cc1ccco1)C1CC1,.,.,.,35µM*,.
SMILES,gsp ag,gsp antagonist,Mito fusion yeast,12-LOX inh,FUS yeast rescue
Cc1cc(OC(=O)c2ccc(Cl)cc2Cl)c([N+](=O)[O-])c(=O)[nH]1,-38%,7%,-1%,?,i
COc1ccc(NC(=O)c2ccc3c(c2)N(C)C2CCCCN2C3=O)cc1Cl (stereo not given),.,.,.,23%,.
COc1cc(/C=C(/C#N)C(=O)Nc2cccc3ncccc23)cc(OC)c1OC,.,.,.,16µM*,.
Cc1nc2cc(NC(=O)c3ccc(S(=O)(=O)N(C)c4ccccc4)cc3)ccc2o1,2%[15.4 µM],32µM*,8%,?,i
COc1ccc(CCNC(=O)c2ccc3c(c2)N(Cc2ccc(F)cc2)CCS3)c(OC)c1,7.1µM*,-15%,0%,-23%,i
FC(F)(F)C1(C(F)(F)F)C2C=CC(C2)N1c1nccs1 (stereo not given),.,.,.,34%,.
CCc1ccc(S(=O)(=O)Nc2ccc(N3CCN(C)CC3)cc2)cc1,-2%[15.4 µM],9%,-10%,?,i

# Screens deposited in PubChem BioAssay by National Center for Advancing Translational Sciences (NCATS).
